Data reported in PubChem BioAssay (NCI).
This is part of a sample that, as a whole, favours compounds with a hit. Of some 83,000 tested, about 20% had one in any assay.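 Values shown are percent growth following 48 h exposure of cells in 96-well plates to a single concentration of compound; below 10 was considered active.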 A number with no mark means an inactive call. Activity calls are given as the source filed them.

test system: HL-60(TB) leukemia; assay: NCI-60 one-dose screen, 48 h (100 = growth as untreated, 0 = no growth, -100 = all killed); settings: 10 µM unless noted

Compound	growth
c1ccc2c(Cc3csc4ccccc34)csc2c1	72%
CN(C)c1ccc(/C=C(\C#N)c2cc3ccccc3[nH]2)cc1	22.2%
CC(=O)Nc1cc2c3c(cccc3c1)-c1ccccc1-2	0.506% (active)
